Assay results reported in PubChem BioAssay (Tox21).
Records with an inconclusive call do not appear. Calls of active or inactive are those of the source. Unless noted, calls come from the whole dose curve.

Experiments:
[1] = Nuclear factor erythroid 2-related factor 2/antioxidant responsive element (Nrf2/ARE) small molecule agonists: qHTS cell viability counter screen in human keratinocytes (AID 1919968; active = well fitted curve in the direction sought with a large enough effect in the repeat runs; an effect the other way counts as inactive or inconclusive; note: nearly all actives have a fitted effect of over 55% in size)
Method in brief: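 CellTiter-Fluor fluorescence, read 1 h after reagent, gave viability in the same wells as the ARE-luciferase assay. KeratinoSens cells (1,500/well) had 23 h compound exposure at 37 C/5% CO2 following 5 h plating.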

[2] = Nuclear factor erythroid 2-related factor 2/antioxidant responsive element (Nrf2/ARE) small molecule agonists: luciferase reporter gene qHTS assay in human keratinocytes (AID 1919969); note: nearly all actives have a fitted effect of over 35% in size; note: potency is the fitted concentration of half-maximal effect
[3] = target: Gonadotropin-releasing hormone receptor (Homo sapiens) (UniProt P30968); assay: Human gonadotropin-releasing hormone receptor (GnRHR) small molecule agonists, calcium flux assay in GnRHR-HEK293 cells (AID 1920063); note: nearly all actives have a fitted effect of over 35% in size
Sequence of Gonadotropin-releasing hormone receptor (Homo sapiens) (P30968 whole entry, looked up): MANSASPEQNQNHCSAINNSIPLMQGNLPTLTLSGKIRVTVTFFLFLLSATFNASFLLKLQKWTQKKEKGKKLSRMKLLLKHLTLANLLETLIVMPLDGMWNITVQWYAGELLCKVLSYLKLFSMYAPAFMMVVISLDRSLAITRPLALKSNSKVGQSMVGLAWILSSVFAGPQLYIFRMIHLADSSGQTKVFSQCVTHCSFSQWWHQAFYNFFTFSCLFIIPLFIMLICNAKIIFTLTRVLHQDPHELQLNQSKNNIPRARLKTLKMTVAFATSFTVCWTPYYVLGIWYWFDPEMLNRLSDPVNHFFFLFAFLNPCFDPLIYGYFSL
Method in brief: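 Agonist mode: compounds at 15 concentrations, in triplicate, went onto calcium dye-loaded GnRHR-HEK293 cells. Intracellular calcium was then followed as 480/540 nm fluorescence at 1 s intervals over 3 min.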

[4] = target: KiSS-1 receptor (Homo sapiens) (UniProt Q969F8); assay: Human kisspeptin (KISS1R) small molecule agonists, calcium flux assay in KISS1R-HEK293 cells (AID 1920064; active = well fitted curve in the direction sought with a large enough effect in the repeat runs; an effect the other way counts as inactive or inconclusive)
Sequence of KiSS-1 receptor (Homo sapiens) (Q969F8 whole entry, looked up): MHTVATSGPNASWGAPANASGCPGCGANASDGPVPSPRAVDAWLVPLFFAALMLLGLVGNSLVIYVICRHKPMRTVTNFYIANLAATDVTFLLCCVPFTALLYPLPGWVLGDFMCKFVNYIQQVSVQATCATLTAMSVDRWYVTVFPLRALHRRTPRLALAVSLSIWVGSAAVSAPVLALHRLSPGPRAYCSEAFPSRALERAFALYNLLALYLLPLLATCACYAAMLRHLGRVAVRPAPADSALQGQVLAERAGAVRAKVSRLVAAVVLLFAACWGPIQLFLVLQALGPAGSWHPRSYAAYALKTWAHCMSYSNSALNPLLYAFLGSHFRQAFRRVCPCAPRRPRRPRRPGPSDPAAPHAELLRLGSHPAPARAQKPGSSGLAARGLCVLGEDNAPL
Method in brief: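 Agonist mode: intracellular calcium rise tracked at 1 s intervals over 3 min (480/540 nm) immediately after compound addition to dye-loaded KISS1R-HEK293 stable cells. Each compound tested at 15 concentrations in triplicate.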

[5] = G protein-coupled receptor (GPCR) small molecule agonists, calcium flux assay: HEK293 wild type cell line counter screen (AID 1920065)
Method in brief: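 Calcium flux counter screen: compound added in agonist mode at 15 concentrations in triplicate to dye-loaded parental HEK293 cells. Fluorescence (480/540) read kinetically for 3 min; ATP served as positive control.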

[6] = p53 small molecule agonists, cell-based qHTS assay with human liver microsomes (AID 1963577)
Method in brief: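 Fluorescence of the beta-lactamase reporter in p53RE-bla cells, detected with LiveBLAzer substrate (2 h, room temperature, dark), served as the read-out after 16 h compound exposure at 37 C with human liver microsomes and NADPH, each 0.5 mg/mL final.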

[7] = p53 small molecule agonists, cell-based qHTS assay with rat liver microsomes (AID 1963578)
Method in brief: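 Cells carrying a p53 response element–beta-lactamase reporter were plated and rested 5 h, then dosed with compound in DMSO plus rat liver microsomes and NADPH, each at 0.5 mg/mL final. After 16 h at 37 C, LiveBLAzer substrate was added for 2 h.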

[8] = p53 small molecule agonists, cell-based qHTS assay with human liver microsomes: qHTS cell viability counter screen (AID 1963579); note: nearly all actives have a fitted effect of over 45% in size
Method in brief: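 Cytotoxicity counter screen: p53RE-bla, 4,000 cells/well; 5 h settle, 37 C/5% CO2; cpd + HLM 0.5 mg/mL + NADPH 0.5 mg/mL (final); 16 h, 37 C; CellTiter-Glo, 30 min RT, luminescence.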

[9] = p53 small molecule agonists, cell-based qHTS assay with rat liver microsomes: qHTS cell viability counter screen (AID 1963580); note: nearly all actives have a fitted effect of over 45% in size
Method in brief: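 Rat liver microsome (0.5 mg/mL final) and NADPH (0.5 mg/mL final) co-incubation with compounds for 16 h at 37 C on HCT-116 p53RE-bla cells; cytotoxicity taken from intracellular ATP luminescence.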

[10] = p53 small molecule agonists, cell-based qHTS assay: qHTS cell viability counter screen (AID 1963581); note: nearly all actives have a fitted effect of over 45% in size
Method in brief: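 Counter screen read by CellTiter-Glo luminescence (ATP content, 30 min at room temperature), run in the same wells as the beta-lactamase reporter read. HCT-116 p53RE-bla cells saw compounds for 16 h at 37 C.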

[11] = p53 small molecule agonists, cell-based qHTS assay (AID 1963582; active = well fitted activation curve with a large enough effect in the signal ratio in the repeat runs, not every such curve was filed as active; the % refers to the signal ratio)
Method in brief: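 Read-out is beta-lactamase FRET fluorescence after 2 h at room temperature with LiveBLAzer B/G substrate. p53 response element-bla cells were treated 16 h at 37 C with compounds in DMSO, added 5 h after seeding.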

[12] = target: Muscarinic acetylcholine receptor M1 (Homo sapiens) (UniProt P11229); assay: Cholinergic receptor muscarinic 1 (CHRM1) small molecule antagonists, cell-based qHTS assay (AID 1963588); note: nearly all actives have a fitted effect of over 40% in size
Sequence of Muscarinic acetylcholine receptor M1 (Homo sapiens) (P11229 whole entry, looked up): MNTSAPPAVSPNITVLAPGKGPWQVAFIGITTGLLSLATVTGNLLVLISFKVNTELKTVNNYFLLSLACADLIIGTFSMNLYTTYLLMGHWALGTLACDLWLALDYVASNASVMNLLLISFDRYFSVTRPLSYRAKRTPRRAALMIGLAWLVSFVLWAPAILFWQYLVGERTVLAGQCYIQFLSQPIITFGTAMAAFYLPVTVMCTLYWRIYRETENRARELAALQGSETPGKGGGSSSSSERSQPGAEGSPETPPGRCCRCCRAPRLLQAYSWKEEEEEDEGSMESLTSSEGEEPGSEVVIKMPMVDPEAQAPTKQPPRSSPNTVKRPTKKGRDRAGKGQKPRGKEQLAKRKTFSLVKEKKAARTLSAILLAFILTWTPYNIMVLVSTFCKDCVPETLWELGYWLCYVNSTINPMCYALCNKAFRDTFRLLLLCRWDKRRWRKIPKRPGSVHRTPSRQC
Method in brief: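 Compounds were tested at 15 concentrations in three independent runs. Dye-loaded CHRM1-CHO cells were exposed 5 min at room temperature before stimulation by acetylcholine added at 50nM. Intracellular calcium was read kinetically on FDSS for 3 min.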

[13] = target: Muscarinic acetylcholine receptor M1 (Homo sapiens) (UniProt P11229); assay: Cholinergic receptor muscarinic 1 (CHRM1) small molecule agonists, cell-based qHTS assay (AID 1963589); note: nearly all actives have a fitted effect of over 35% in size
Method in brief: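 Agonist-mode calcium-flux screen: compounds at 15 concentrations, three independent runs, were pin-transferred onto dye-loaded human CHRM1-CHO cells. Fluorescence was then recorded kinetically every second over minutes.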

[14] = target: Beta-2 adrenergic receptor (Homo sapiens) (UniProt P07550); assay: Adrenergic beta2 receptor (ADRB2) small molecule antagonists, cell-based qHTS assay (AID 1963592); note: series mostly up to about 92 µM; nearly all actives have a fitted effect of over 50% in size
Sequence of Beta-2 adrenergic receptor (Homo sapiens) (P07550 whole entry, looked up): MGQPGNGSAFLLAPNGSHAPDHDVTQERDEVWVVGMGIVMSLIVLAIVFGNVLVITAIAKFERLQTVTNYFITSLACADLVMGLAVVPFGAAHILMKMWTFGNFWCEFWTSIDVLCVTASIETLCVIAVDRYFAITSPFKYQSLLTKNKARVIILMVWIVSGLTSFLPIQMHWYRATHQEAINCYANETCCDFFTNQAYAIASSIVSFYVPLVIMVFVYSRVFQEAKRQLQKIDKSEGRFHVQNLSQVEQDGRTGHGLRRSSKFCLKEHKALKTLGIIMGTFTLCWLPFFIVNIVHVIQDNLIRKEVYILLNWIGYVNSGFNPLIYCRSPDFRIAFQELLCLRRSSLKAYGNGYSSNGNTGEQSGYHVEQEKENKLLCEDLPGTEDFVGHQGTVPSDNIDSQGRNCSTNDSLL
Method in brief: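 Assay format: CHO-ADRB2 cells, 18-20hr seeding at 37C/5% CO2, then compound plus 1nM isoproterenol agonist mix for 0.5hr RT. Homogeneous time-resolved fluorescence cAMP detection after 1hr, expressed as 665/615 nm ratio.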

[15] = target: D(2) dopamine receptor (Homo sapiens) (UniProt P14416); assay: Dopamine D2 receptor (DRD2) small molecule antagonists, cell-based qHTS assay (AID 1963595; active = well fitted inhibition curve with a large enough effect in the signal ratio in the repeat runs, with a control signal flat; the % refers to the signal ratio)
Sequence of D(2) dopamine receptor (Homo sapiens) (P14416 whole entry, looked up): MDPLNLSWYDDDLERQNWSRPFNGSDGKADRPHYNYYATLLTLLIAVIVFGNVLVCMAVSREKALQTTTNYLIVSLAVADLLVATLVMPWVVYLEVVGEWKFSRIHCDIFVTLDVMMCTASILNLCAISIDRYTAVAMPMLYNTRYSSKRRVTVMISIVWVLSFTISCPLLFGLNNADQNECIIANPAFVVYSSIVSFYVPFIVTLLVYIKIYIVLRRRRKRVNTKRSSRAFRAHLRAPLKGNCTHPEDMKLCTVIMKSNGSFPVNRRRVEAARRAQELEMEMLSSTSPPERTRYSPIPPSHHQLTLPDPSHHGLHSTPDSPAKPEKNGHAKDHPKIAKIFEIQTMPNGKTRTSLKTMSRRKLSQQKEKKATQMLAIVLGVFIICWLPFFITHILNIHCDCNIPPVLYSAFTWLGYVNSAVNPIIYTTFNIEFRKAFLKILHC
Method in brief: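 In this cell-based antagonist screen, compounds act for 10 min at room temperature before a 30 min challenge with 12 nM quinpirole and 200 nM NKH477. cAMP is quantified by HTRF competition in DRD2-HEK293 cells containing 0.1 mM Ro20-1724.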

[16] = cAMP Responsive Elements (CRE) small molecule agonists, cell-based qHTS assay (AID 1963590)
Method in brief: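 Agonist mode: compound added to CRE-bla HEK 293T cells (2,000/well, 18 h after plating) for 3 h at 37 C/5% CO2. Reporter activity detected via FRET beta-lactamase substrate, 2 h room-temperature loading.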

[17] = cAMP Responsive Elements (CRE) small molecule antagonists, cell-based qHTS assay (AID 1963591; active = well fitted inhibition curve with a large enough effect in the signal ratio in the repeat runs, not every such curve was filed as active; the % refers to the signal ratio)
Method in brief: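 Antagonist mode: compounds are added alongside the adenylyl cyclase activator NKH477 (0.25 uM final) to CRE-bla HEK293T cells for 3 h. LiveBLAzer FRET substrate, 2 h at room temperature, reports bla expression.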

[18] = target: D(2) dopamine receptor (Homo sapiens) (UniProt P14416); assay: Dopamine D2 receptor (DRD2) small molecule agonists, cell-based qHTS assay (AID 1963594); note: nearly all actives have a fitted effect of over 35% in size
Method in brief: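 cAMP accumulation in DRD2-HEK293 cells measured by HTRF after 1 h detection; compounds added 10 min before NKH477 (200nM […]) forskolin-analogue stimulation, 30 min at room temperature, with Ro20-1724 present at 0.1 mM final.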

[19] = target: 5-hydroxytryptamine receptor 2A (Homo sapiens) (UniProt P28223); assay: 5-hydroxytryptamine receptor 2A (HTR2A) small molecule agonists, cell-based qHTS assay (AID 1963587); note: nearly all actives have a fitted effect of over 30% in size
Sequence of 5-hydroxytryptamine receptor 2A (Homo sapiens) (P28223 whole entry, looked up): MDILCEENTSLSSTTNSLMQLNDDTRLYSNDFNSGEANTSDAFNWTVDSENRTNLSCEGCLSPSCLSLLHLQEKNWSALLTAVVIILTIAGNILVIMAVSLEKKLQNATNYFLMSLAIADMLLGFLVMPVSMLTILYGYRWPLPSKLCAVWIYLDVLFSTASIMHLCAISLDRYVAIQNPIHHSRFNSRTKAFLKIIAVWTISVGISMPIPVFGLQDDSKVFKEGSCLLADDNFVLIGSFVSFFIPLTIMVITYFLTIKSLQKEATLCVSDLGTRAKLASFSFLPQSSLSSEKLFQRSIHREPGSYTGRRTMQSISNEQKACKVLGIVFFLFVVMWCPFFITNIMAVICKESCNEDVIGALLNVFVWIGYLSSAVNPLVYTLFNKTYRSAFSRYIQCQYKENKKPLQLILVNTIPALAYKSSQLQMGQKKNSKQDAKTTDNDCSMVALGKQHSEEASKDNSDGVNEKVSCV
Method in brief: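 Kinetic calcium-flux fluorescence (2 min, 1 sec intervals) after compound addition in agonist mode. HTR2A-CHO cells were cultured 18 h, then dye-loaded 1 h at 37 C.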

[20] = target: Beta-2 adrenergic receptor (Homo sapiens) (UniProt P07550); assay: Adrenergic beta2 receptor (ADRB2) small molecule agonists, cell-based qHTS assay (AID 1963593);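 note: CHO cells stably overexpressing human ADRB2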
Method in brief: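 CHO cells stably over-expressing ADRB2 were plated overnight at 37C, then dosed with compounds plus a stimulation mix containing 100uM IBMX and 25uM Ro-20-1724 for 0.5hr at room temperature. cAMP was measured by HTRF competition, 1hr.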
% is set by controls: 0 for no effect and ±100 for the full control effect.

Nc1ncnc2c1ncn2[C@H]1CC[C@@H](CO)O1
inactive: Potency [1] | Potency [2] | Potency [3] | outcome [4] | outcome [5] | Potency [6] | Potency [7] | Potency [8] | Potency [9] | Potency [10] | Potency [11] | Potency [12] | Potency [13] | Potency [14] | Potency [15]

OC1CCCc2ccccc21 (configuration not stated)
inactive: Potency [1] | Potency [2] | Potency [3] | outcome [4] | outcome [5] | Potency [6] | Potency [7] | Potency [8] | Potency [9] | Potency [10] | Potency [11] | Potency [12] | Potency [13] | Potency [16] | Potency [17] | Potency [14] | Potency [18] | Potency [15]

CCC(C)N(C)C(=O)c1cc2ccccc2c(-c2ccccc2Cl)n1 (configuration not stated)
inactive: Potency [1] | Potency [2] | Potency [3] | outcome [4] | outcome [5] | Potency [6] | Potency [7] | Potency [8] | Potency [9] | Potency [10] | Potency [11] | Potency [13] | Potency [16] | Potency [14] | Potency [18] | Potency [15]

CN1CCN(CC(=O)N2c3ccccc3C(=O)Nc3cccnc32)CC1
inactive: activity change, negative = cytotoxicity [1] 0.0434% [at 8.39 µM] | activity, positive = activation [2] -1.98% [at 8.39 µM] | activity change [3] -0.376% [at 5.22 µM, active compounds read high] | activation [4] 7.1% [at 6.97 µM] | activation [5] -0.198% [at 5.23 µM] | activation [6] 8.34% [at 5.99 µM] | activation [7] 0.0177% [at 5.99 µM] | activity change, negative = cytotoxicity [8] 5.54% [at 5.99 µM] | activity change, negative = cytotoxicity [9] 1.67% [at 5.99 µM] | activity change, negative = cytotoxicity [10] 22.9% [at 5.99 µM] | activation [11] -1.98% [at 5.99 µM] | activation [19] 0.502% [at 7.02 µM] | activity change, negative = inhibition [17] -9.03% [at 8.39 µM] | activity change, negative = inhibition [14] -1.73% [at 8.39 µM] | activation [20] -0.465% [at 8.39 µM] | activation [18] -0.938% [at 8.39 µM] | activity change, negative = inhibition [15] 3.87% [at 8.38 µM]

COc1ccccc1Oc1c(NS(=O)(=O)c2ccc(C(C)(C)C)cc2)nc(-c2ncccn2)nc1OCCO
active: Potency [2] 33.5 µM
inactive: Potency [1] | Potency [3] | outcome [4] | outcome [5] | Potency [6] | Potency [7] | Potency [8] | Potency [9] | Potency [10] | Potency [11] | Potency [19] | Potency [13] | Potency [17] | Potency [14] | Potency [20] | Potency [18] | Potency [15]

CO/N=C(\C(=O)O)c1csc(NC(=O)CCl)n1
inactive: Potency [1] | Potency [2] | Potency [3] | outcome [4] | outcome [5] | Potency [6] | Potency [7] | Potency [8] | Potency [9] | Potency [10] | Potency [11] | Potency [19] | Potency [17] | Potency [14] | Potency [20] | Potency [18] | Potency [15]

C=C(C)C(=O)OCCOCC
active: Potency [2] 54.7 µM
inactive: Potency [1] | Potency [3] | outcome [4] | outcome [5] | Potency [6] | Potency [7] | Potency [8] | Potency [9] | Potency [10] | Potency [11] | Potency [12] | Potency [14] | Potency [18] | Potency [15]

C=COCC1CCC(CO)CC1 (configuration not stated)
inactive: Potency [1] | Potency [2] | Potency [3] | outcome [4] | outcome [5] | Potency [6] | Potency [7] | Potency [8] | Potency [9] | Potency [10] | Potency [11] | Potency [19] | Potency [16] | Potency [14] | Potency [18] | Potency [15]
